Bioassay records deposited in PubChem BioAssay by National Center for Advancing Translational Sciences (NCATS).
TRHR ag: TRH receptor (human) agonism | hit rate 0.18% among 360,000 | P34981 | activation, % at 2 µM | TRHR cells, calcium flux fluo-8, FDSS agonist mode | AID 493084
Target sequence (P34981 whole entry, looked up): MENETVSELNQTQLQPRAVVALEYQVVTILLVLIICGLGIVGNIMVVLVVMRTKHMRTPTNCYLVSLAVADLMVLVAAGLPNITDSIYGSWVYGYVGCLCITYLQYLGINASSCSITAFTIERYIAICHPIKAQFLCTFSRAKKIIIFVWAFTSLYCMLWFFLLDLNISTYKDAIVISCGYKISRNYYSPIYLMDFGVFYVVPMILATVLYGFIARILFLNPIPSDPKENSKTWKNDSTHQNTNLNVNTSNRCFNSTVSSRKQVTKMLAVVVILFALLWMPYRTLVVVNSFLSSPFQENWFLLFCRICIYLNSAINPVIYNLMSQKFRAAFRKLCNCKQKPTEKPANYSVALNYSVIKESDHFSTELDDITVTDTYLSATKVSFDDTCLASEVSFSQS
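TRHR-expressing cells, plated overnight in medium with 10% serum, were loaded with fluo-8 calcium dye at room temperature. After a 10 s baseline, library compound was pin-added and calcium release was recorded kinetically (ex 480/em 530) as agonist response.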
D1 agonist: human D1 receptor agonism. P21728. HEK293 T-REx D1 cells, calcium flux, agonist mode. activation, % at 2 µM. hit rate 1% among 360,000
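Inducible HEK293 T-REx D1 cells, force-coupled to calcium signalling, were plated at 4000 cells/well with tetracycline and held overnight at 30 C. After no-wash calcium dye loading, compound-evoked calcium rise over 180 s flagged agonists.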
D1 antagonist: blocks dopamine activation of the human D1 receptor | P21728 | HEK293 TREx D1 cells, calcium flux, dopamine EC80; active compounds read low | activity change, negative = inhibition, % at 10 µM | hit rate 3.2% among 360,000 | AID 504652; in the data active = activity change below about -30%
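Kinetic fluorescence of a calcium dye serves as the read-out. D1-expressing Hek293 Trex cells, induced overnight at 30 C, are exposed to compound for 180 s before an EC80 dopamine addition, then read 180 s further.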
D1 PAM: potentiators of human D1 dopamine receptor. potentiation, % at 10 µM. HEK293 TREx D1 cells, calcium flux, dopamine EC20 potentiation. hit rate 0.036% among 360,000; in the data active = potentiation above about 30%
TRHR PAM: TRH receptor (human) allosteric enhancement | P34981 | TRHR cells, fluo-8 calcium fluorescence, EC20 TRH enhancement | enhancement, % at 2 µM | hit rate 0.66% among 360,000 | AID 493056; in the data active = enhancement above about 30%
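TRHR-expressing cells loaded with fluo-8 calcium dye were read kinetically (ex 480/em 530) during compound addition, then stimulated with an EC20 of TRH (10 nM final). Enhancement of the Gq-mediated intracellular calcium response was scored.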
Large screens that a line does not name were inactive. Only some compounds are listed: those with a hit (about 4.7% of all), similar ones and a draw of the others. Rule as the data show it, unless noted: active = activation above about 30%; inactive = the rest.

O=S(=O)(Nc1ccccn1)c1cc(Cl)ccc1Cl	none
CCN(C(=O)CSc1nc(C)nc2sc(C)c(C)c12)C1CCS(=O)(=O)C1 (stereo not given)	D1 antagonist -33
O=C(NCCCSc1ccccc1)c1cnc(Cl)c(Cl)c1	D1 antagonist -30
O=CNC1CCCc2c1[nH]c1ccc(Cl)cc21 (stereo not given)	D1 antagonist -37.2
COC(=O)CN1C(=O)CSc2ccc(S(=O)(=O)Nc3ccc(F)c(Cl)c3)cc21	none
Cc1ccc(CS(=O)(=O)c2ncc(Cl)c(C(=O)Nc3ccc(OC(F)F)cc3)n2)cc1	none
Cc1cccc(NS(=O)(=O)c2ccc(Cl)c(C(=O)Nc3ccccc3C)c2)c1	none
Cc1ccc(NC(=O)CSCC(=O)Nc2cc(C(F)(F)F)ccc2N2CCOCC2)cc1	D1 antagonist -34
CC(NC(=O)Cc1ccc(NC(=O)N2CCSc3ncccc32)cc1)c1ccccc1 (stereo not given)	none
Cc1ccc(-c2nn(-c3cc(Cl)ccc3[N+](=O)[O-])c(=O)c3ccccc23)cc1C	D1 antagonist -49
COc1ccc(NC(=O)CSc2nc(-c3ccc(OC)cc3)cc(=O)[nH]2)cc1	D1 agonist 57
CCCCCCCCCCOC(=O)C[N+](C)(C)C/C=C(/C)Cl	D1 agonist 55
O=C(Cc1cccs1)Nc1nc(-c2ccc(F)cc2F)cs1	D1 antagonist -44
Cc1ccc(-n2c(/C=C/c3c(C)n(C)c4ccccc34)nc3ccccc3c2=O)cc1	none
C#CC[N+](C)(C)CCCCCCCCCC	none
O=c1c2ccccc2oc2nc(-c3ccco3)n(-c3ccccc3)c(=O)c12	none
Cc1cc2oc3c(c(=O)c2cc1C)C(c1ccc(F)cc1)N(CCCN1CCOCC1)C3=O (stereo not given)	TRHR PAM 37
COc1ccc(NC(=O)Nc2cc(C)cc(C)c2)cn1	none
COC(=O)c1ccc(CSc2nnc(Nc3ccc(OC)cc3)s2)o1	D1 antagonist -30
CC(=O)N(C1CC(C)C(C#N)(C#N)C1(C#N)C#N)N(C)C (stereo not given)	none
COc1ccccc1C(=O)NNC(=S)NC(=O)c1sc2ccccc2c1Cl	D1 agonist 213
CC(=O)N1N=C(c2ccc(C)cc2)CC1c1ccco1 (stereo not given)	none (no result: D1 antagonist)
COc1cn(-c2ccccc2)nc1C(=O)Nc1ccc(C)cc1	D1 agonist 34
CCOC(=O)C1CCCN(c2nc3c(S(=O)(=O)c4ccc(Br)cc4)nnn3c3ccsc23)C1 (stereo not given)	none
COc1cc(CSc2nnnn2-c2ccc(C)cc2)cc(OC)c1OC	D1 agonist 38.8
COc1cc(CN2CCN(C(c3ccccc3)c3ccccc3)CC2)cc(OC)c1OC	D1 antagonist -52.3
O=C(Nc1ccc(N2CCOCC2)cc1N1CCOCC1)c1ccc(Cl)cc1	none
Cc1cc(C)n(C(=O)CNC(=O)c2cccs2)n1	TRHR PAM 37
NCC12CC3CC(C1)CC(c1ccc(Br)cc1)(C3)C2	none
CC(=O)c1ccc(NC(=O)COc2ccccc2-c2nc(-c3ccc(C)cc3)no2)cc1	none
CC1=NNC(=O)C(CC(=O)Nc2ccc(Cl)c(Cl)c2)C1 (stereo not given)	D1 antagonist -36
CC(C)N(Cc1ccccc1)C(=O)c1nc(-c2ccc(Cl)cc2)n2c1CCCCC2	none
COc1ccc(OC)c(NC2=NC3(CCCCC3)N=C(N)N2)c1	D1 antagonist -54
CCOc1ccc(N2C(=O)C3CCCN3C2=O)cc1 (stereo not given)	none
COc1ccc(C(=O)NC2CC2)cc1OC1CCN(Cc2ccc(F)cc2)CC1	D1 antagonist -40
Cc1cc(C(=O)N2CCC(Cc3ccccc3)CC2)ccc1[N+](=O)[O-]	D1 antagonist -32
COc1ccccc1CNS(=O)(=O)CCNC(=O)c1ccccc1	D1 antagonist -30
O=C(CSc1nc(-c2cccc(Cl)c2)nc2cc(=O)[nH]n12)Nc1ccccc1	none
CN(CC(=O)Nc1ccc(F)cc1)C(=O)COC(=O)CCN1C(=O)C2CC=CCC2C1=O (stereo not given)	none
CC1CN(c2nc3ccccn3c(=O)c2C=O)CC(C)O1 (stereo not given)	D1 antagonist -34
COc1ccc(NC(=O)c2ccc(COc3ccccc3)o2)c(OC)c1	D1 antagonist -31
CCCCC(C(=O)N/N=C/c1ccccn1)C(=O)N/N=C/c1ccccn1	TRHR PAM 35
Fc1cccc(NC(=S)NCCc2ccccc2)c1	D1 antagonist -38
O=C(O)c1ccc(Cn2c(SCc3cc(=O)n4cc(Br)ccc4n3)nc3ccsc3c2=O)cc1	D1 antagonist -30.8
CCCSc1nnc(-c2cnn(-c3ccccc3)c2-n2cccc2)n1C	D1 agonist 36
Cc1ccccc1N=C1NC(=O)C(CO)(CO)S1	D1 antagonist -36
O=C(Nc1ccccn1)NC1CCCCC1	none
COc1ccc(CC(=O)Nc2cccc(-c3ccc4nnc(C)n4n3)c2)cc1	none
CCOC(=O)Cc1cc(=O)[nH]c(/N=C(\N)Nc2ccc(C)cc2C)n1	D1 antagonist -38
Cc1nnc2ccc(-c3cccc(NC(=O)c4ccco4)c3)nn12	D1 antagonist -33
COc1ccccc1/C=C/CN1CCC(Oc2ccc(C(=O)N3CCCCC3)cc2)CC1	none
O=C(O)c1ccc(-n2c(/C=C\c3ccc(O)cc3)nc3ccccc3c2=O)cc1	none
CCc1ccc(/C=C2/SC(=S)N(CCCC(=O)Nc3ccccc3C(=O)O)C2=O)cc1	D1 antagonist -32
O=C(NCc1ccccc1Cl)c1ccc(NC(=O)N2CCSc3ncccc32)cc1	none
O=[N+]([O-])c1cccc(NC(=S)NCCc2ccccc2)c1	D1 agonist 43
Cc1[nH]c2ccccc2c1C(O)CN1CCN(c2cccc(C(F)(F)F)c2)CC1 (stereo not given)	D1 agonist 31, D1 antagonist -59
CCOC(=O)c1c(NC(=O)c2cc(CC)on2)sc(C)c1C	none
Cc1ccc(CC2CC(=O)N(CC(=O)O)C2=O)cc1 (stereo not given)	none
Fc1ccc(CNc2ncnc3c2c(-c2ccccc2)cn3-c2ccccc2)cc1	none
Cc1cccc(NC(=O)c2ccc3nc(CCc4ccccc4)oc3c2)c1C	none
CC(NCc1ccc(-c2ccccc2)cc1)C(O)c1ccccc1 (stereo not given)	D1 agonist 200.1
